MazEF act: activators of E. coli MazEF toxin-antitoxin RNase, primary screen, biochemical, fluorescence, uHTS; Endoribonuclease toxin MazF (Escherichia coli (strain K12)), P0AE70; FAM/BHQ RNA-DNA oligo cleavage fluorescence, 5 h; activation, % at 20 µM; actives 0.32% (n = 350,000); in the data active = activation above about 50%
SSB-PriA inh: inhibitors of Klebsiella pneumoniae PriA binding to SSB C-terminal tail, primary screen, biochemical, AlphaScreen; AID 1272365, 2023; actives 0.6% (n = 430,000); inhibition, % at 33 µM; AlphaScreen SSBct-PriA binding, biotinylated peptide; in the data active = inhibition mostly above about 37%, no sharp cut-off; inactive = mostly below about 20%;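 note: plate controls were negative control peptide for no effect and reference peptide for full effect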
Anthrax LF prot: Bacillus anthracis LF protease inhibitors, primary screen, biochemical, multiplex microsphere, MLPCN library | Lethal factor (Bacillus anthracis), P15917 | multiplex microsphere protease cleavage assay | inhibition, % at 10 µM | actives 0.12% (n = 360,000); note: plate controls were buffer without enzyme for full effect and enzyme alone for no effect
Target sequence (P15917 whole entry, looked up): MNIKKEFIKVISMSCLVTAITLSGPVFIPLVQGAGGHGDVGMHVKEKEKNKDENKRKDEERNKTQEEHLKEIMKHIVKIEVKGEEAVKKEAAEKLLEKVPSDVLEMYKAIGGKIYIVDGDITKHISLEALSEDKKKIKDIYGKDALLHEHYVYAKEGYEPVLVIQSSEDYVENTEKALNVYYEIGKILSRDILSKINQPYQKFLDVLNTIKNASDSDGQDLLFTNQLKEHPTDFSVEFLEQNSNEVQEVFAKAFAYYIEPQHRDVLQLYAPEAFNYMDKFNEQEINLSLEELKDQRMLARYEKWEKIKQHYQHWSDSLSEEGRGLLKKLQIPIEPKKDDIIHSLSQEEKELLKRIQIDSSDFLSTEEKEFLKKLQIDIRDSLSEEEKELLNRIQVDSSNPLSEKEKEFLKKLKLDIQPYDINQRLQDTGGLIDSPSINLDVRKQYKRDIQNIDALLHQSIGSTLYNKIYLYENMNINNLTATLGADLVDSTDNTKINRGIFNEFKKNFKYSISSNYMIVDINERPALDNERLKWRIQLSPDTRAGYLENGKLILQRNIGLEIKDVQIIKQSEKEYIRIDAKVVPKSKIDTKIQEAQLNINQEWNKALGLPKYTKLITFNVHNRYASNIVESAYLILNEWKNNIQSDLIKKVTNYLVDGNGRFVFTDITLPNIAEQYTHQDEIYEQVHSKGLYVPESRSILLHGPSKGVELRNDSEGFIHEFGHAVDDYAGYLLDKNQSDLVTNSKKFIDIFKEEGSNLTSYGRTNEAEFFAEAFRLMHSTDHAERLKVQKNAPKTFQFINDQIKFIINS
Autofluor counter: counter-screen for toxin protease inhibitors: compound fluorescence. AID 624483. fluorescence intensity (test concentration not listed). compound autofluorescence counterscreen, microsphere flow cytometry; hits give high values. actives 3.1% (n = 360,000); in the data active = fluorescence intensity above about 16000; inconclusive = no clear call, values can overlap the other calls
BoNT-F LC inh: BoNT/F light chain protease inhibitors, primary screen, biochemical, flow cytometry, MLPCN library. Botulinum neurotoxin type F light chain protease (Clostridium botulinum). inhibition, % at 10 µM. actives 0.22% (n = 360,000). Multiplex microsphere protease cleavage assay. AID 588497, 2011; in the data active = inhibition above about 35%, passing the limit was not always enough; inconclusive = no clear call, values can overlap the other calls; note: plate controls were buffer without enzyme for full effect and enzyme alone for no effect
BoNT A protease: BoNT/A light chain protease inhibitors, primary screen, biochemical, flow cytometry, MLPCN library | Botulinum neurotoxin type A light chain protease (Clostridium botulinum A str. ATCC 3502) | multiplex microsphere protease substrate cleavage | inhibition, % at 10 µM | actives 0.17% (n = 360,000) | AID 588499, 2011; note: plate controls were buffer without enzyme for full effect and enzyme alone for no effect
Active calls of the source: *; ? = inconclusive; . = no result shown. Compounds with a hit are over-represented: about 3.3% of the library has one in this group of screens. Cut-off read from the data, not from the text of the source, unless noted: active = inhibition above about 30%; inconclusive = no clear call, values can overlap the other calls; inactive = below that.

SMILES	MazEF act	SSB-PriA inh	Anthrax LF prot	Autofluor counter	BoNT-F LC inh	BoNT A protease
C/C(=N\NC(=O)c1ccc(Cl)c(Cl)c1)c1ccccn1	-1.1	.	-3.5	3592	37.4*	11.1
Cc1csc(NC(=O)[C@H]2CCCN(c3ccc(-c4nc(C)no4)cn3)C2)n1	.	-4.0	.	.	.	.
O=C(COc1ccccc1F)Nc1ccc(-c2csc(Nc3cccnc3)n2)cc1	.	4.0	.	.	.	.
COC(=O)c1ccc(NC(=O)CN2CCN(Cc3nc(-c4ccco4)cs3)CC2)cc1	.	7.0	.	.	.	.
COc1cccc(CC(=O)N(C)C2CCCN(Cc3ccccc3F)C2)c1 (configuration not stated)	5.4	-6.4	3.5	3540	8.1	0.6
C#CCN(C#N)c1nc(NCC)nc(NC(C)C)n1	-4.7	-1.7	-0.5	23207*	0.3	-0.3
CCOC(=O)N1CCN(c2c(NCCc3ccc(OCC)c(OCC)c3)c(=O)c2=O)CC1	6.1	-4.4	0.5	24406*	-5.0	-3.6
COc1ccc(N2C(=O)CN(Cc3ccccc3F)C3CS(=O)(=O)CC32)cc1Cl (configuration not stated)	.	-3.0	.	.	.	.
Cn1cnnc1Sc1nc([N+](=O)[O-])nn1C	-5.4	-19.4	1.4	2226	-1.0	-0.4
COC(=O)c1ccc(COc2ccc(Cl)cc2)o1	1.5	-9.9	-6.3	3301	-2.1	0.6
O=c1[nH]c2cc3c(cc2cc1C(c1nnnn1C1CCCC1)N1CCSCC1)OCCO3 (configuration not stated)	6.2	-3.6	-4.3	8220	-0.5	0.3
O=[N+]([O-])c1cc(C=NN2CCCCC2)ccc1Cl	.	43.4*	.	.	.	.
COc1ccc(-n2nnc(C(=O)OCc3cccc(F)c3)c2C)cc1Cl	.	-17.0	.	.	.	.
COc1ccc(S(=O)(=O)N2CCC(C(=O)NCC3CCCO3)CC2)cc1OC (configuration not stated)	3.8	-4.4	0.0	4453	-1.4	-0.1
Cc1[nH]c2ccccc2c1/C=N/NC(=S)NC(C)C	-1.1	.	12.8	7206	-51.4	59.2*
Cc1ccc(N2C(=O)c3n[nH]c(C)c3C2c2ccco2)cc1 (configuration not stated)	2.9	-5.4	-2.1	22119*	-1.7	?
CCN1CCN(c2nc(-c3ccccn3)nc3ccccc23)CC1	5.0	-7.8	-1.6	24768*	-11.8	-5.5
O=C(Nc1ccccc1)N1CCN(c2cccc(C(F)(F)F)c2)CC1	-5.1	-21.2	-0.9	9373	-3.0	-0.8
Cc1csc(NC(=O)C2CCCN2C(=O)Oc2ccccc2)n1 (configuration not stated)	3.5	-6.2	4.0	22986*	1.2	0.4
COC(=O)c1ccc(CN2CCC(c3nnc(-c4ccsc4)o3)CC2)o1	.	-4.0	.	.	.	.
COc1cccc(C(=O)Nc2ccc(Nc3ccc(-n4cccn4)nn3)cc2)c1OC	.	70.0*	.	.	.	.
O=C(O)c1ccc(Br)cn1	-0.1	-3.4	0.2	2065	-1.9	0.2
CN(C)N=Nc1ccc(S(=O)(=O)N2CCSC2C(=O)O)cc1 (configuration not stated)	2.0	-19.7	-3.0	25952*	-9.8	?
COc1ccc(S(=O)(=O)N2CCC(S(=O)(=O)c3ccc(F)cc3)CC2)cc1Cl	.	-13.0	.	.	.	.
COC(=O)c1ccc(S(=O)(=O)N2CCN(c3cc(-n4cncn4)ncn3)CC2)cc1	.	-9.0	.	.	.	.
SMILES	MazEF act	SSB-PriA inh	Anthrax LF prot	Autofluor counter	BoNT-F LC inh	BoNT A protease
CCCn1c(=NC(=O)C2=COCCO2)sc2c(C)cc(C)cc21	.	-12.0	.	.	.	.
CCc1ccc(OC(=O)c2cccnc2)cc1	7.1	-4.6	36.6*	3031	-5.8	-3.1
CCn1c(SCC(=O)Nc2cc(OC)cc(OC)c2)nc2c(-c3ccc(C)cc3)csc2c1=O	.	0.0	.	.	.	.
O=C(CCCC(=O)N/N=C\c1ccccn1)N/N=C\c1ccccn1	-3.0	.	0.4	1922	-5.6	-0.4
COc1cccc(/C=C/C(=O)OCC(=O)c2c[nH]c3ccccc23)c1OC	22.3	-2.0	14.9	4789	-9.0	39.1*
CC(=O)Nc1ccc(S(=O)(=O)NC2(C(F)(F)F)NC(=O)N(C3CCCC3)C2=O)cc1 (configuration not stated)	-6.8	-8.4	-1.9	22547*	-2.0	-0.4
Cn1ccc2c(-c3ccc(C(N)=O)cc3)cc3c(c21)C1CCC3O1 (configuration not stated)	.	.	-2.1	5374	-4.7	-0.6
COc1cc(NC(=O)Nc2ccccc2)c(OC)cc1NC(=O)CN1CCCCC1	-1.9	42.0*	-4.0	2968	4.6	-0.5
COc1cc(C=NNc2ccc(S(=O)(=O)Nc3ccccc3C(=O)O)cc2[N+](=O)[O-])ccc1O	2.8	49.0*	1.1	3990	-3.9	0.1
CC(=O)Nc1ccc(S(=O)(=O)N(C)c2ccccc2)cc1	2.3	-6.7	-4.5	9834	-24.5	-2.1
Cn1c(=O)oc2cc(S(=O)(=O)NCCC(=O)N3CCc4ccccc43)ccc21	-0.9	-9.4	-1.6	21642*	6.0	?
Cc1ccc(NC(=O)NCCN2CCCCC2)cc1	-1.2	1.2	-6.8	3758	?	-3.6
CCCCc1cc(=O)oc2cc(C)cc(OCC(=O)O)c12	-3.1	-3.2	-1.8	21248*	2.8	?
COC(CNC(=O)C1CC(=O)N(CCc2ccccc2)C1)OC (configuration not stated)	3.8	-1.3	0.6	20271*	-1.8	-1.6
CC12CCC(C(=O)O)(CC1=NO)C2(C)C (configuration not stated)	.	-7.3	.	.	.	.
CCOC(=O)c1c(NC(C)=O)sc2c(O)c(Br)cc(Br)c12	5.6	-7.0	-1.8	2611	-25.6	-1.5
O=C(O)c1ccc(NS(=O)(=O)c2ccc(NC(=O)c3ccccc3Cl)cc2)cc1	2.4	-9.6	-2.6	3422	-5.8	0.4
CCOC(=O)c1c(C)c(C(=O)NCc2cccs2)c(C)n1C	-0.4	-4.8	-6.6	17882*	-8.8	-8.1
O=C(NCc1ccc(C(=O)c2cccs2)s1)c1ccc(OC(F)(F)F)cc1	.	4.0	.	.	.	.
CSc1cccc2sc(Nc3cccc(Br)c3)nc12	.	2.0	.	.	.	.
CC(C)c1cc(C(=O)Nc2cccc(Cl)c2)no1	-2.2	-58.1	-11.9	18450*	14.1	14.2
O=C1c2cc(NS(=O)(=O)c3ccc4c(c3)CCO4)ccc2OCC[C@@H]2CCCCN12	.	12.0	.	.	.	.
Cc1ccc(-n2c(Cc3cccn3C)nnc2SCC(=O)NCc2ccco2)cc1	-3.5	2.5	-2.3	11487	-8.4	0.0
CC1Cc2ccccc2N1C(=O)COC(=O)c1cccnc1Cl (configuration not stated)	5.8	-17.2	-1.6	16252*	1.7	?
O=Cc1cnc(-c2ccccn2)nc1	.	106.0*	.	.	.	.
SMILES	MazEF act	SSB-PriA inh	Anthrax LF prot	Autofluor counter	BoNT-F LC inh	BoNT A protease
O=C(Cc1ccccc1)Nc1ccc(N2CCN(Cc3ccccc3F)CC2)cc1	5.3	-5.1	-11.6	17943*	5.6	?
CCc1ccc(N2C(=O)C3N=NN(c4ccc(C)c(F)c4)C3C2=O)cc1 (configuration not stated)	.	0.0	.	.	.	.
O=C(Nc1nc(-c2ccccn2)cs1)c1ccc(Cl)cc1[N+](=O)[O-]	.	110.0*	.	.	.	.
O=C(Cn1c2ccc(F)cc2c2ncn(Cc3ccccc3)c(=O)c21)NCc1ccc2c(c1)OCO2	.	-18.0	.	.	.	.
COC(=O)c1c(O)c2ccccc2[nH]c1=O	-3.0	4.5	3.5	19580*	12.2	7.6
COc1ccc(OCC2c3cc(OC)c(OC)cc3CCN2C(=S)Nc2cc(OC)ccc2OC)cc1 (configuration not stated)	.	25.0	.	.	.	.
CCCCn1c(O)c(C(C)=NC(Cc2c[nH]c3ccccc23)C(=O)OC)c(=O)[nH]c1=O (configuration not stated)	7.9	-8.4	0.4	20728*	-2.9	-2.9
Nc1c(C(=O)OCC2CCCO2)c2nc3ccccc3nc2n1C1CCCC1 (configuration not stated)	6.5	-23.8	-0.2	32531*	-28.9	-19.5
O=C(O)C1CCCN1S(=O)(=O)c1ccccc1 (configuration not stated)	-5.4	-2.7	-0.5	20858*	5.1	3.1

High-throughput results from PubChem BioAssay.
